In PubChem BioAssay (NCATS):
Records with an inconclusive call do not appear. The source made the active and inactive calls. Calls come from the whole dose curve; as a rule, active = well fitted inhibition curve with a large enough effect; inconclusive = small, poorly fitted or top-dose-only effect; inactive = no such curve, though single readings can be large or run the other way.

Each compound was assayed against Retinaldehyde dehydrogenase 3 (Homo sapiens) (UniProt P47895) (assay: qHTS for Inhibitors of the Aldehyde Dehydrogenase Family (ALDH1A3) Primary screen (AID 2061315;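 note: plate controls were DMSO vehicle for no effect and reference inhibitor for full effect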)). Conditions: ALDH inhibition qHTS; series mostly up to 56 µM; activity change, negative = inhibition: at the top concentration.

Compound	activity change, negative = inhibition
C[C@@H]1[C@H](O)[C@@H](C)/C=C/C=C/CC/C=C/C=C/C=C/C=C/[C@H](O[C@H]2O[C@@H](C)[C@H](O)[C@@H](N)[C@H]2O)C[C@@H]2O[C@](O)(C[C@@H](O)[C@H](O)CC[C@@H](O)C[C@@H](O)C[C@@H](O)CC(=O)O[C@H]1C)C[C@H](O)[C@H]2C(=O)O	-0.411% [at 28 µM] (inactive)
CC(C)CCn1c(CN2CCN(C(=O)C3CC3)CC2)nc2c1c(=O)n(C)c(=O)n2C	-9.09% (inactive)
C=C(CO)C(=O)O[C@H]1CC(=C)[C@@H]2C[C@H](O)C(=C)[C@@H]2[C@H]2OC(=O)C(=C)[C@@H]21	-6.47% (inactive)
CCOc1ccc(CCNC(=O)c2cc3sccc3n2CCN(C)C)cc1OCC	-1.86% (inactive)
COC(=O)c1ccc(O)c2ncc(N3CCN(C)CC3)cc12	5.43% (inactive)
CC(C)[C@H]1OC(=O)[C@H](Cc2ccccc2)N(C)C(=O)[C@@H](C(C)C)OC(=O)[C@H](Cc2ccccc2)N(C)C(=O)[C@@H](C(C)C)OC(=O)[C@H](Cc2ccccc2)N(C)C1=O	17.8% [at 16.9 µM] (inactive)
CCOc1ccc(CCNC(=O)c2cc3ccncc3n2Cc2cccc(C)c2)cc1OCC	-0.0962% (inactive)
CCOc1ccc(CCNC(=O)c2cc3ccccc3n2Cc2cccc(C)n2)cc1OCC	-6.18% (inactive)
Cc1nnc2n1-c1sc(CCc3ccc(CC(C)C)cc3)cc1C(c1ccccc1Cl)=NC2C (configuration not stated)	37.5% (inactive)
S=P(c1ccccc1)(c1ccccc1)c1c[n+](Cc2ccccc2)c2ccccn12	-0.28% (inactive)
Cn1cc(Br)c(C2N=C(Nc3nc4ccccc4o3)NC3=C2C(=O)CCC3)n1 (configuration not stated)	13.1% (inactive)
CCN1CCN(C(c2ccc(Cl)cc2)c2ccc(Cl)cc2)CC1	-8.02% (inactive)
O=C(Nc1ncc(Cc2ccc(C(F)(F)F)cc2)s1)c1cn(-c2ccccc2)cn1	15.2% (inactive)
CO[C@H]1C[C@H](O[C@H]2CC[C@]3(CO)[C@H]4CC[C@]5(C)[C@@H](C6=CC(=O)OC6)CC[C@]5(O)[C@@H]4CC[C@]3(O)C2)O[C@H](C)[C@H]1O	9.32% [at 28 µM] (inactive)
Cc1[nH]c2ccccc2c1P(=S)(c1ccccc1)c1ccccc1	3.13% (inactive)
CC1=CC2/C=C(\C)CCC(O)C(O)/C=C/C(=O)C23C(=O)NC(CC(C)C)C3C1C (configuration not stated)	9.38% [at 28 µM] (inactive)

Compound	activity change, negative = inhibition
CC(=O)O[C@H]1C(=O)[C@]2(C)C(O)C[C@H]3OC[C@@]3(OC(C)=O)[C@H]2[C@H](OC(=O)c2ccccc2)[C@]2(O)C[C@H](O)C(C)=C1C2(C)C (some centres not stated)	-20.5% [at 16.9 µM] (inactive)
COC1C(O)C(C)OC(OC2C(CO)O[C@@H](O[C@@H]3CC4CCC5C(CC[C@]6(C)[C@@H](C7=CC(=O)OC7)CC[C@]56O)[C@@]4(C)[C@H](OC(C)=O)C3)C(O)C2O)C1O (some centres not stated)	-1.66% [at 16.9 µM] (inactive)
COc1cccc(CNc2ccc(C(=O)Nc3nccs3)cc2)c1O	6.34% (inactive)
Cc1cccc2nc(NC3=NC(c4[nH]ncc4Cl)C4=C(CCCC4=O)N3)oc12 (configuration not stated)	0.578% (inactive)
Oc1ccc2c(c1)C13CCCC[C@H]1[C@@H](C2)N(CC1CCC1)CC3	-2.2% (inactive)
Cc1ccccc1[C@@H](C(=O)NC1CCCCC1)N(C(=O)Cn1ccnc1C)c1cccc(F)c1	2.65% (inactive)
N#Cc1ccc(NC(=O)Nc2nnc(-c3ccncc3)s2)cc1Cl	6.71% (inactive)
Cn1c(-c2ccccc2)c(P(=S)(c2ccccc2)c2ccccc2)c2ccccc21	5.41% (inactive)
CO[C@@H]1[C@H](O)[C@@H](O[C@@H]2C[C@H]3CC[C@@H]4C(CC[C@]5(C)[C@@H](C6=CC(=O)OC6)CC[C@]45O)[C@@]3(C)[C@H](O)C2)O[C@H](C)[C@@H]1O[C@@H]1O[C@H](CO)[C@@H](O)[C@H](O)[C@H]1O (some centres not stated)	-17.6% [at 16.9 µM] (inactive)
CC(C)=CCC[C@]1(C)C=Cc2c(O)c3c(c(CC=C(C)C)c2O1)O[C@]12C(=C[C@@H]4CC1C(C)(C)O[C@@]2(C/C=C(/C)C(=O)O)C4=O)C3=O	-0.89% (inactive)
C=C[C@H]1[C@H](O[C@@H]2O[C@H](CO)[C@@H](O)[C@H](O)[C@H]2O)OC=C2C(=O)OCC[C@H]21	-8.21% (inactive)
CCOc1ccc(CCNC(=O)c2cc3ccccc3n2CCN2CCOCC2)cc1OCC	-10.9% (inactive)
C[C@H]1C/C=C/[C@H]2[C@@H]3O[C@]3(C)[C@@H](C)[C@H]3[C@H](Cc4ccccc4)NC(=O)[C@]32OC(=O)O/C=C/[C@@](C)(O)C1=O	-8.42% [at 28 µM] (inactive)
O=S(=O)(Nc1nccs1)c1ccc(NCc2cccc(F)c2O)cc1	24.5% (inactive)
CC(=O)Nc1ncc(S(=O)(=O)N2CCOCC2)s1	-1.96% (inactive)
Cc1ccccc1C(=O)N1CCc2cc(N3CCC(NC(=O)Cc4ccccc4)C3)ccc21 (configuration not stated)	-4.43% (inactive)
